Calls of active or inactive are those of the source. Unless noted, no rule for the calls is given here.
What was measured:
[1] = resazurin metabolic signal in HepG2 cells – cell-based, resazurin fluorescence, 24 h, PK04 Diversity Set, profiling panel (AID 1172); details: HepG2 viability, higher = more signal
[2] = budding yeast growth changes without added modifier – OD600, strain BY4716, 24 h, basal condition, primary screen (AID 1173); details: S. cerevisiae BY4716 growth, OD600, 24 h; higher = more signal, called active from +8 up or from −8 down
[3] = viability profiling in MM1S myeloma cells – cell-based, resazurin fluorescence, basal, 24 h, PK04 Diversity Set, profiling panel (AID 1174); details: higher = more signal, called active from +8 up or from −8 down;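 also: MM1S multiple myeloma cell line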
[4] = biological target: Dihydroorotate dehydrogenase (quinone), mitochondrial (Plasmodium falciparum (isolate 3D7)) (UniProt Q08210); experiment: inhibition of P. falciparum DHODH – biochemical, C-terminal His tag, absorbance 600 nm, primary screen (AID 1175); details: PfDHODH enzyme, DCIP absorbance 600 nm; higher = more signal, called active from +8 up or from −8 down;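 also: recombinant parasite enzyme with a five histidine tag at its C terminus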
Chain of Dihydroorotate dehydrogenase (quinone), mitochondrial (Plasmodium falciparum (isolate 3D7)) (Q08210 whole entry, looked up): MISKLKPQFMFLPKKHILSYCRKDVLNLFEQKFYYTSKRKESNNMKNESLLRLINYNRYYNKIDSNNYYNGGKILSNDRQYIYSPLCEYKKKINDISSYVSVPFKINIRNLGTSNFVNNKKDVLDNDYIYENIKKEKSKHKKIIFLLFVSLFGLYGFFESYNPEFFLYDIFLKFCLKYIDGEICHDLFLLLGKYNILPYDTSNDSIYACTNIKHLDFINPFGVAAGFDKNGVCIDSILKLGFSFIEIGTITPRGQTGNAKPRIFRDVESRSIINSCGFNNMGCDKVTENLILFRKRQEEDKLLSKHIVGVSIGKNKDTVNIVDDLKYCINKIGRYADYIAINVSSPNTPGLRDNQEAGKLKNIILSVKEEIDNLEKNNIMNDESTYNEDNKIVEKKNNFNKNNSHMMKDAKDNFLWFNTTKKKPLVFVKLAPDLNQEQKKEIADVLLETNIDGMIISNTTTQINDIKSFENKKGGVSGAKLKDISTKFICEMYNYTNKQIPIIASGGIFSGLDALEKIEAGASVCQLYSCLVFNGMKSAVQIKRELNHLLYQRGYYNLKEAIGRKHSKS

[5] = inhibition of PAO1 biofilm formation – strain PAO1, LB-PBS medium, absorbance 600 nm, primary screen (AID 1176); details: P. aeruginosa PAO1 growth/biofilm, A600, 12 h; higher = more signal
[6] = growth modulation of vineyard yeast isolate – strain RM11-1a, OD600, basal, 24 h, primary screen (AID 1177);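 also: cultures grown under basal conditions with no added stressor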; details: S. cerevisiae RM11-1a growth, OD600, 24 h; higher = more signal, called active from +8 up or from −8 down
[7] = growth of efflux-deficient E. coli DRC39 – strain DRC39, OD650, 24 h, E. coli filamentation inducers, primary screen (AID 1178);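 also: growth measured as culture turbidity by optical density at 650 nm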; details: E. coli DRC39 acrAB, higher = more signal, called active from +8 up or from −8 down
[8] = growth of efflux-deficient E. coli DRC39 – strain DRC39, OD650, 48 h, E. coli filamentation inducers, primary screen (AID 1179);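 also: screen aims at cell division blockers that make cells filament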; details: E. coli DRC39 delta-acrAB growth, higher = more signal, called active from +8 up or from −8 down
[9] = viability profiling in RPMI8226 myeloma cells – cell-based, resazurin fluorescence, basal, 24 h, PK04 Diversity Set, profiling panel (AID 1180); details: higher = more signal;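 also: RPMI8826 multiple myeloma cell line at 5000 cells per well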
[10] = biological target: E3 ubiquitin-protein ligase XIAP (Homo sapiens) (UniProt P98170); experiment: small molecules binding XIAP protein – biophysical, small-molecule microarray, fluorescence 635 nm, primary screen (AID 1181); details: higher = more signal;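 also: score merges 667 nm emission and signal to noise over triplicate slides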
Chain of E3 ubiquitin-protein ligase XIAP (Homo sapiens) (P98170 whole entry, looked up, the tested form may be a part): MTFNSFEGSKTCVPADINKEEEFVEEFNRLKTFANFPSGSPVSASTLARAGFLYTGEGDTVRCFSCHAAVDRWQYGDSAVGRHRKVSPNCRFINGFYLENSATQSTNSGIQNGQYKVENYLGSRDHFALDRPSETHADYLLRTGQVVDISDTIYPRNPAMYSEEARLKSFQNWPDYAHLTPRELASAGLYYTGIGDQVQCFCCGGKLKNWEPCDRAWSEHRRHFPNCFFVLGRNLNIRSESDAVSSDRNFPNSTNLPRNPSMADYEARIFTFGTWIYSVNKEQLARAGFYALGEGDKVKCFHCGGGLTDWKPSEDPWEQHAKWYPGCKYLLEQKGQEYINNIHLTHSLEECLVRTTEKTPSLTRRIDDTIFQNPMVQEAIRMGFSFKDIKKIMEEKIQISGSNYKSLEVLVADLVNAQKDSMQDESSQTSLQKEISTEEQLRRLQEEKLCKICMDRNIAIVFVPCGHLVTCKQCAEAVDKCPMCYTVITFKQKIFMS

[11] = tested on: XIP peptide (Xip251-270) binding; experiment: XIP fragment 251-270 binding compounds – biochemical, small-molecule microarray, fluorescence 635/667 nm, 0.1 µg/mL protein, primary screen (AID 1182); details: fluorescent protein binding, 635 nm, higher = more signal, called active from +8 up or from −8 down
XIP peptide (Xip251-270) = experiment: compounds binding XIP fragment 251-270 – biochemical, small-molecule microarray, fluorescence 635/667 nm, 0.5 µg/mL protein, primary screen (AID 1183); details: fluorescence 635 nm, higher = more signal
[12] = blood-stage malaria parasite viability loss – strain 3D7, DAPI fluorescence, 100 nL, primary screen (AID 1184);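 also: parasites grown inside human red blood cells in medium with human serum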; details: P. falciparum 3D7 growth, 3 d, higher = more signal
[13] = biological target: Homeobox protein Hox-A13 (Mus musculus) (UniProt Q62424); experiment: disruptors of Hoxa13 oligonucleotide interaction – biochemical, fluorescence polarization, labeled oligonucleotide, primary screen (AID 1185); details: Hoxa13:DNA binding, 15 min, higher = more signal, called active from +8 up or from −8 down
Chain of Homeobox protein Hox-A13 (Mus musculus) (Q62424 whole entry, looked up): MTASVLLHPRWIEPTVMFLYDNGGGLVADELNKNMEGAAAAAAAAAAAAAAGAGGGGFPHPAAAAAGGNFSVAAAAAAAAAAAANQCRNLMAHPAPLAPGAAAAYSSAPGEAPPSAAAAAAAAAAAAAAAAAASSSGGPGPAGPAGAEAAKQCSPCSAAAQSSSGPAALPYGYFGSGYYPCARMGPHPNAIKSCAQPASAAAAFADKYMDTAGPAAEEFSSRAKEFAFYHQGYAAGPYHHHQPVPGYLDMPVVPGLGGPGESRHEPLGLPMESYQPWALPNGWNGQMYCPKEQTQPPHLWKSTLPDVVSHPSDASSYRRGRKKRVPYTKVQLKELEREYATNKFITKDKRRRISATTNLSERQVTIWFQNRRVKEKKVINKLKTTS

[14] = blockers of DNA damage checkpoint Chk1 activation – imaging, HeLa, hydroxyurea, phospho-Chk1 antibody, percent positive cells, primary screen (AID 1186); details: hydroxyurea-induced phospho-Chk1 immunofluorescence imaging, higher = more signal
[15] = blockers of DNA damage checkpoint Chk1 activation – imaging, HeLa, hydroxyurea, phospho-Chk1 nuclear intensity, primary screen (AID 1187); details: hydroxyurea-induced phospho-Chk1 immunofluorescence imaging, higher = more signal

Structure (SMILES) | z-score [1] | z-score [2] | z-score [3] | composite z-score [4] | z-score [5] | z-score [6] | z-score [7] | z-score [8] | z-score [9] | composite z-score [10] | composite z-score [11] | composite z-score (XIP peptide (Xip251-270)) | z-score [12] | z-score [13] | z-score [14] | z-score [15]
O=C1[C@@]23C=C(Br)[C@H](C[C@@H]2COC3)[C@]12CO2 | -0.845 | -10.2 (active) | -0.874 (inactive) | -1.91 (inactive) | 0.732 (inactive) | -0.384 (inactive) | -0.0135 (inactive) | -0.0637 (inactive) | -0.741 | -0.105 | -0.0125 (inactive) | -1.48 | 1.81 | -7.3 (inactive) | 0.825 (inactive) | 0.343 (inactive)
O=c1cccc(-c2ccccc2Cl)o1 | -0.611 | -2.25 (inactive) | -0.111 (inactive) | -0.316 (inactive) | -0.0043 (inactive) | -0.234 (inactive) | -0.366 (inactive) | -0.608 (inactive) | -0.698 | -0.0999 | -0.143 (inactive) | -0.231 | 0.382 | -0.226 (inactive) | 0.266 (inactive) | -0.26 (inactive)
O=C1O[C@H](c2ccccc2)[C@H](c2ccccc2)N2[C@H]1[C@@H](C(=O)N1CCN(c3ncccn3)CC1)[C@]1(C(=O)Nc3ccc(C#CC4=CCCCC4)cc31)[C@H]2c1ccccc1OCCO | -0.476 | 1.4 (inactive) | -1.49 (inactive) | -0.0965 (inactive) | 1.78 (inactive) | 1.29 (inactive) | -0.873 (inactive) | -1.05 (inactive) | -1.77 | 0.0547 | 0.263 (inactive) | 0.938 | -2.09 | 1.87 (inactive) | 0.28 (inactive) | 0.188 (inactive)
CCCCC(=C=CC[C@@H](O)c1ccc(CO)o1)CCO | 1.15 | -0.205 (inactive) | -0.438 (inactive) | -0.594 (inactive) | 0.838 (inactive) | 0.175 (inactive) | 1.54 (inactive) | 1.12 (inactive) | 1.22 | 0.128 | 0.54 (inactive) | 0.218 | 0.0728 | -4.16 (inactive) | -0.364 (inactive) | -0.13 (inactive)
COc1cc(CO)cc(I)c1O[C@H]1C=C(C(=O)NCCO)C[C@@H](N(C(=O)c2cc3ccccc3oc2=O)C2CCCCCC2)[C@@H]1O | -0.163 | -1.66 (inactive) | 1.11 (inactive) | -0.346 (inactive) | -0.377 (inactive) | -0.0819 (inactive) | 2.12 (inactive) | 0.435 (inactive) | -0.335 | -0.154 | -0.207 (inactive) | 0.466 | -1.8 | -7.6 (inactive) | 0.21 (inactive) | 0.722 (inactive)
COc1ccc([C@H]2OC[C@@H]3CCC(=O)N32)cc1 | 0.219 | 0.242 (inactive) | 0.526 (inactive) | -0.0915 (inactive) | -0.133 (inactive) | 0.189 (inactive) | 0.905 (inactive) | 0.593 (inactive) | 0.131 | -0.199 | 0.467 (inactive) | 0.394 | 0.401 | 0.119 (inactive) | -0.208 (inactive) | -0.183 (inactive)
CCCCCN1CC=CC23O[C@@H]4C=CCOC(=O)[C@@H]4[C@H]2C(=O)N(C(C)CO)[C@@H]3C1=O (stereo not given in full) | 0.0677 | -0.738 (inactive) | -0.278 (inactive) | -0.478 (inactive) | 0.77 (inactive) | -1.16 (inactive) | -0.232 (inactive) | -0.443 (inactive) | 0.003 | -0.269 | 0.379 (inactive) | -0.0756 | 0.795 | -4.96 (inactive) | 0.719 (inactive) | 0.149 (inactive)
COc1ccc([Si](C)(C)[C@@H]2[C@@H](CCn3cc(CCO)nn3)O[C@]3(C(=O)N(Cc4cccc(N5C(=O)c6cccc7cccc5c67)c4)c4ccccc43)[C@H]2C)cc1 | -3.66 | 0.348 (inactive) | -6.83 (inactive) | 0.0598 (inactive) | -0.459 (inactive) | 1.69 (inactive) | -0.162 (inactive) | -0.831 (inactive) | -6.09 | -0.0999 | 1.49 (inactive) | 0.589 | -2.81 | -2.66 (inactive) | -0.953 (inactive) | -0.813 (inactive)
NCCCCCCNC(=O)[C@H]1C[C@H]2C(=O)N[C@@H](Cc3ccccc3)C(=O)N2[C@H]1c1cccc(OCCO)c1 | -2.77 | -0.669 (inactive) | 1.51 (inactive) | 1.18 (inactive) | -0.627 (inactive) | 0.262 (inactive) | 0.968 (inactive) | 0.846 (inactive) | 1.06 | 0.081 | 1.16 (inactive) | 0.834 | -0.516 | -3.36 (inactive) | -0.182 (inactive) | -0.25 (inactive)
O=C1OCC=C[C@H]2OC34C=CCN(Cn5nnc6ccccc65)C(=O)[C@H]3N(CCCCCO)C(=O)[C@@H]4[C@@H]12 (stereo not given in full) | 0.0883 | 0.21 (inactive) | -0.0233 (inactive) | -1.24 (inactive) | 0.193 (inactive) | -0.273 (inactive) | -0.293 (inactive) | -0.571 (inactive) | -0.0297 | 0.515 | 0.537 (inactive) | 0.193 | -0.133 | -3.27 (inactive) | -0.288 (inactive) | -0.398 (inactive)

From PubChem BioAssay
